Laboratory results reported in PubChem BioAssay (NCI).
Compounds without any hit were thinned out: in the full panel of roughly 83,000, 20% have a hit.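 Percent growth is the endpoint: 0 to 100 indicates growth inhibition (40 means 60% inhibition), 0 means no net growth, and negative values indicate cell death.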 Values without a mark were called inactive. Calls of active or inactive are those of the source. The calls were made as follows: active = growth percent below 10; inactive = the rest.

Columns and labels:
Assay in all cases: NCI-60 one-dose screen, 48 h (100 = growth as untreated, 0 = no growth, -100 = all killed)
Conditions in all cases: 10 µM unless noted
HCT-15 colon = tested on: HCT-15 colon
HT29 colon = tested on: HT29 colon
SNB-75 CNS = tested on: SNB-75 CNS
SNB-19 CNS = tested on: SNB-19 CNS
U251 CNS = tested on: U251 CNS
PC-3 prostate = tested on: PC-3 prostate
SK-MEL-5 melanoma = tested on: SK-MEL-5 melanoma
UACC-62 melanoma = tested on: UACC-62 melanoma
LOX IMVI melanoma = tested on: LOX IMVI melanoma
SK-MEL-28 melanoma = tested on: SK-MEL-28 melanoma

Compound	growth (HCT-15 colon)	growth (HT29 colon)	growth (SNB-75 CNS)	growth (SNB-19 CNS)	growth (U251 CNS)	growth (PC-3 prostate)	growth (SK-MEL-5 melanoma)	growth (UACC-62 melanoma)	growth (LOX IMVI melanoma)	growth (SK-MEL-28 melanoma)
C#CC(=O)Nc1cccc2c1cc(C)n2-c1nc2c(c(NCc3ccccc3)n1)CCCC2	-74.4% (active)	-58.2% (active)	-25.6% (active)	-71.9% (active)	-91.9% (active)	-56.5% (active)	-96.1% (active)	-73.7% (active)	-65.8% (active)	-58.4% (active)
CC(=O)N1N=C(c2cccc(Nc3ccncc3)c2)CC1c1ccc2c(c1)OCO2 (stereo not given)	81.2%	32.7%	80.2%	94.8%	82.8%	79%	81.6%	91.9%	81.7%	93.8%
COc1ccc(C(=O)c2cc3c(N)c(C(=O)Nc4cccc(Cl)c4C)sc3nc2C)cc1	15.9%	6.48% (active)	-7.69% (active)	39.9%	14.4%	21.7%	-23.8% (active)	32%	21.9%	63.3%
CCN(CC)CCCC(C)Nc1cc(-c2cccc(OC(F)(F)F)c2)nc2ccc(N3CCCC3)cc12 (stereo not given)	-14.1% (active)	-24.1% (active)	66.5%	24.2%	-58.4% (active)	14.3%	-98.1% (active)	-86.5% (active)	-80.5% (active)	-93% (active)
COc1cc(Nc2cc(O)c3c(=O)cc(-c4ccccc4)oc3c2)cc(OC)c1	25%	3.58% (active)	-9.05% (active)	43.1%	22.8%	27.8%	28.6%	42.5%	41.7%	68.5%
O=C(OC(OC(=O)c1cc(Cl)cc(Cl)c1)c1cccc2ccccc12)c1ccccc1 (stereo not given)	106%	86.7%	99.3%	100%	98.3%	91.2%	102%	86.4%	92.3%	111%
CN1CCN(CCCOc2ccc3ncnc(Nc4ccc(Oc5cccc(C(F)(F)F)c5)c(Cl)c4)c3c2)CC1	-55.7% (active)	-26.9% (active)	-21.1% (active)	41.7%	-11% (active)	7.28% (active)	-96.8% (active)	-75.7% (active)	-87.7% (active)	-93.2% (active)
O=C(N/N=C/c1cccc(O)c1)c1ccccc1Nc1cccc(C(F)(F)F)c1	72.2%	106%	79.7%	88.1%	82.4%	81.9%	82.5%	80.7%	66.7%	96.6%
